# Measured values as given in ChEMBL document CHEMBL2218924, “A broad activity screen in support of a chemogenomic map for kinase signalling research and drug discovery” (Biochem J, 2013).
# How the values were obtained:
# [1] = biological target: T1, Ephrin type-A receptor 3 (Homo sapiens) (UniProt P29320); settings: at 10 µM
# T1 sequence (whole entry): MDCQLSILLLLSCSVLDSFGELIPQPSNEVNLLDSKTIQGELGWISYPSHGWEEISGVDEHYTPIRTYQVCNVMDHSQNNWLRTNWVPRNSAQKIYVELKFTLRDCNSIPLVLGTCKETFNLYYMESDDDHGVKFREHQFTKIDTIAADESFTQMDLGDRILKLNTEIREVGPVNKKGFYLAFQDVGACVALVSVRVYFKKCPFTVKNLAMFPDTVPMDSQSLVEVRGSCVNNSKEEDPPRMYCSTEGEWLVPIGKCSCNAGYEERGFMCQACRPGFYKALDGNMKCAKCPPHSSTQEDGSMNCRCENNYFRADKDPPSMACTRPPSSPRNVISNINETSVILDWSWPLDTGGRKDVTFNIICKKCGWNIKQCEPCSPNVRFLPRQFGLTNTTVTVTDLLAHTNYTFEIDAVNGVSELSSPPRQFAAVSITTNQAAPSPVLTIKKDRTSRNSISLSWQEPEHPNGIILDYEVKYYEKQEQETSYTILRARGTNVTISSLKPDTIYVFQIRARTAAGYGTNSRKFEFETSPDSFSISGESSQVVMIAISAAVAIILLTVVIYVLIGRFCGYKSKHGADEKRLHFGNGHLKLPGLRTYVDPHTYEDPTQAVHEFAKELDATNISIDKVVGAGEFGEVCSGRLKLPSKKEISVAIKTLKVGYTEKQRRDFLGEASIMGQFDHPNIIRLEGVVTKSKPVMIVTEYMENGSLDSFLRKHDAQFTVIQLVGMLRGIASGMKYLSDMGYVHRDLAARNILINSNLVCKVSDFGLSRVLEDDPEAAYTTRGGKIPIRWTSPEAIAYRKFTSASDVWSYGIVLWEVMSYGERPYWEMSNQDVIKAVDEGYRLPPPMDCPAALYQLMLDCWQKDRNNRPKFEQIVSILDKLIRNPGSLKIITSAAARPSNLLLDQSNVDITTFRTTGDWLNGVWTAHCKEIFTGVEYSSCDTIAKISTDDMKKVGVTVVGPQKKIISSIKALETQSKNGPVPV
# [2] = biological target: Ephrin type-A receptor 4 (Homo sapiens) (UniProt P54764); settings: at 1 µM
# [3] = biological target: Ephrin type-A receptor 4 (Homo sapiens) (UniProt P54764); settings: at 10 µM
# [4] = biological target: Ephrin type-A receptor 5 (Homo sapiens) (UniProt P54756); settings: at 1 µM
# [5] = biological target: Ephrin type-A receptor 5 (Homo sapiens) (UniProt P54756); settings: at 10 µM
# [6] = biological target: Ephrin type-A receptor 7 (Homo sapiens) (UniProt Q15375); settings: at 1 µM
# [7] = biological target: Ephrin type-A receptor 7 (Homo sapiens) (UniProt Q15375); settings: at 10 µM
# [8] = biological target: T2, Ephrin type-A receptor 8 (Homo sapiens) (UniProt P29322); settings: at 1 µM
# T2 sequence (whole entry): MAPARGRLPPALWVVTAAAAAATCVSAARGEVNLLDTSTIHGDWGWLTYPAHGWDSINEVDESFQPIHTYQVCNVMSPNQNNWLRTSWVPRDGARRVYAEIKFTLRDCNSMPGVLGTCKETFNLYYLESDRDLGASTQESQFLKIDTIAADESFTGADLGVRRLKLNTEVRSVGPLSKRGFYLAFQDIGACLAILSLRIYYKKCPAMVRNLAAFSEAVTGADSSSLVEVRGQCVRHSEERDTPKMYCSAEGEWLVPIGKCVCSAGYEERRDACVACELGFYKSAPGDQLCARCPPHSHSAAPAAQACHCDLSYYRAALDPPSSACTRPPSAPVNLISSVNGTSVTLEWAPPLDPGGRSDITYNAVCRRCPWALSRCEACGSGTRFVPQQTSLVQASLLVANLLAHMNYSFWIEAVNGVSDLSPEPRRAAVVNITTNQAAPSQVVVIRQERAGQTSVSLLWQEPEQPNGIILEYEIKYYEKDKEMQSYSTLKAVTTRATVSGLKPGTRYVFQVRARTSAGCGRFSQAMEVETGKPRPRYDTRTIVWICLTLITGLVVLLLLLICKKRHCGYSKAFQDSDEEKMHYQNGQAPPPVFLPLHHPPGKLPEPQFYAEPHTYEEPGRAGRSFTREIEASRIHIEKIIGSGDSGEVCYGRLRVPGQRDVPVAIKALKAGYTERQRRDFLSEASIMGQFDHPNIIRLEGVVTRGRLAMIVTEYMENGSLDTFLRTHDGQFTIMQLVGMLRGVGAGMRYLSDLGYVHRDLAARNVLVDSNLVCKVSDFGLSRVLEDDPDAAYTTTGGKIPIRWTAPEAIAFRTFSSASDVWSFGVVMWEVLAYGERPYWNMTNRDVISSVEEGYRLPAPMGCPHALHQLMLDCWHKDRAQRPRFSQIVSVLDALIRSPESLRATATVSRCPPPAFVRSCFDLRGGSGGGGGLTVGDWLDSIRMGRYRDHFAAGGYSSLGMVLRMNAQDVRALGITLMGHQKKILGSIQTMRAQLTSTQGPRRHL
# [9] = biological target: T2, Ephrin type-A receptor 8 (Homo sapiens); settings: at 10 µM
# [10] = biological target: T3, Ephrin type-B receptor 1 (Homo sapiens) (UniProt P54762); settings: at 1 µM
# T3 sequence (whole entry): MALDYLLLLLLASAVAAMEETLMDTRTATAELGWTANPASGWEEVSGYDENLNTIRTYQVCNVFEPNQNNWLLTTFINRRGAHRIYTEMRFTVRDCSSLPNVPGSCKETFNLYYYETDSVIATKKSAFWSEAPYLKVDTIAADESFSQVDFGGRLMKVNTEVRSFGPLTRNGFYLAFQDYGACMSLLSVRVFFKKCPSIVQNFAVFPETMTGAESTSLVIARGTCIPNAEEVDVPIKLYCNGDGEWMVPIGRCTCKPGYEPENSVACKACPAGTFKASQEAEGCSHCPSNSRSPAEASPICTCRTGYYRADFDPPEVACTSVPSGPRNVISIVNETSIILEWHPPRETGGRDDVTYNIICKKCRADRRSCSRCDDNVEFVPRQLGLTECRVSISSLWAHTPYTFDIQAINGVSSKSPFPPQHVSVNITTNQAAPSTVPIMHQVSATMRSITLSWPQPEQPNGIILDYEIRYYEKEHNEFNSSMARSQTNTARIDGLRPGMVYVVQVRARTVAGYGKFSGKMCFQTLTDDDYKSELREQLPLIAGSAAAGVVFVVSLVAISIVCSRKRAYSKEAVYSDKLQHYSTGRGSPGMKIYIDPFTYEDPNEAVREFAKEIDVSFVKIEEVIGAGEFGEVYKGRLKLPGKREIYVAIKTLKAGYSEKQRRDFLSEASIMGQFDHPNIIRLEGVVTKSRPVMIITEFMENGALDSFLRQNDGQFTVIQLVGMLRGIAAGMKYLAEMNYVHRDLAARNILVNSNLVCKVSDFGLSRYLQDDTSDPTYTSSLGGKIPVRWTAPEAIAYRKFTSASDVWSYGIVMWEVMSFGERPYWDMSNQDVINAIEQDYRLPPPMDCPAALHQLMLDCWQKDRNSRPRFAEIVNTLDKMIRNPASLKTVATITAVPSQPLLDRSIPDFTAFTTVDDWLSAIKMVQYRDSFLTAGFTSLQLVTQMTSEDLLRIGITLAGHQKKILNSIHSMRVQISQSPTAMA
# Chain of Ephrin type-A receptor 4 (Homo sapiens) (P54764 whole entry): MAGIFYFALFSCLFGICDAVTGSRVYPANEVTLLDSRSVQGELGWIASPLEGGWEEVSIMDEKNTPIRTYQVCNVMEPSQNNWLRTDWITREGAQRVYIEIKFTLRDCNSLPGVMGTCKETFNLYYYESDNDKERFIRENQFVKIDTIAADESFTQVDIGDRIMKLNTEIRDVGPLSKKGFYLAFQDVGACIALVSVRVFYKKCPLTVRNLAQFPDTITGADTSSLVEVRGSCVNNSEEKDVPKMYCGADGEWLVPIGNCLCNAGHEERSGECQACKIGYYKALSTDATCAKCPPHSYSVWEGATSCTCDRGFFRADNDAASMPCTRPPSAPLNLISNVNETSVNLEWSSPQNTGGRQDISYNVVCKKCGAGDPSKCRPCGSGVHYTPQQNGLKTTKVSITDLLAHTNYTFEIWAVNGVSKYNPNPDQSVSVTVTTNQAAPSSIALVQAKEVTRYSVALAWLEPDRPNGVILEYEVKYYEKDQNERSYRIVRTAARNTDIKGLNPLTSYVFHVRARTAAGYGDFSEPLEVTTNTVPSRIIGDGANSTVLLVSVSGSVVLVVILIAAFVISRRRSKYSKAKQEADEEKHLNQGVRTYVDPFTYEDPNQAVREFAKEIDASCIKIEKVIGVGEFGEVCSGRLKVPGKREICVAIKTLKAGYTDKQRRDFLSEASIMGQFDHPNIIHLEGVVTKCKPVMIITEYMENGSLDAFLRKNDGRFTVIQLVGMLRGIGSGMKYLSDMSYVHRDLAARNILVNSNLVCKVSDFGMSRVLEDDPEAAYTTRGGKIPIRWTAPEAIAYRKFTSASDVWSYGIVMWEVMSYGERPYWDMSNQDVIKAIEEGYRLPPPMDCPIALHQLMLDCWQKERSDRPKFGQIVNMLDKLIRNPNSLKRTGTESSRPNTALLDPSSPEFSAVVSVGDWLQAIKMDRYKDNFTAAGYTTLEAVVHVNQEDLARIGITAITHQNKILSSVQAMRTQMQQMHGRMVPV
# Chain of Ephrin type-A receptor 5 (Homo sapiens) (P54756 whole entry): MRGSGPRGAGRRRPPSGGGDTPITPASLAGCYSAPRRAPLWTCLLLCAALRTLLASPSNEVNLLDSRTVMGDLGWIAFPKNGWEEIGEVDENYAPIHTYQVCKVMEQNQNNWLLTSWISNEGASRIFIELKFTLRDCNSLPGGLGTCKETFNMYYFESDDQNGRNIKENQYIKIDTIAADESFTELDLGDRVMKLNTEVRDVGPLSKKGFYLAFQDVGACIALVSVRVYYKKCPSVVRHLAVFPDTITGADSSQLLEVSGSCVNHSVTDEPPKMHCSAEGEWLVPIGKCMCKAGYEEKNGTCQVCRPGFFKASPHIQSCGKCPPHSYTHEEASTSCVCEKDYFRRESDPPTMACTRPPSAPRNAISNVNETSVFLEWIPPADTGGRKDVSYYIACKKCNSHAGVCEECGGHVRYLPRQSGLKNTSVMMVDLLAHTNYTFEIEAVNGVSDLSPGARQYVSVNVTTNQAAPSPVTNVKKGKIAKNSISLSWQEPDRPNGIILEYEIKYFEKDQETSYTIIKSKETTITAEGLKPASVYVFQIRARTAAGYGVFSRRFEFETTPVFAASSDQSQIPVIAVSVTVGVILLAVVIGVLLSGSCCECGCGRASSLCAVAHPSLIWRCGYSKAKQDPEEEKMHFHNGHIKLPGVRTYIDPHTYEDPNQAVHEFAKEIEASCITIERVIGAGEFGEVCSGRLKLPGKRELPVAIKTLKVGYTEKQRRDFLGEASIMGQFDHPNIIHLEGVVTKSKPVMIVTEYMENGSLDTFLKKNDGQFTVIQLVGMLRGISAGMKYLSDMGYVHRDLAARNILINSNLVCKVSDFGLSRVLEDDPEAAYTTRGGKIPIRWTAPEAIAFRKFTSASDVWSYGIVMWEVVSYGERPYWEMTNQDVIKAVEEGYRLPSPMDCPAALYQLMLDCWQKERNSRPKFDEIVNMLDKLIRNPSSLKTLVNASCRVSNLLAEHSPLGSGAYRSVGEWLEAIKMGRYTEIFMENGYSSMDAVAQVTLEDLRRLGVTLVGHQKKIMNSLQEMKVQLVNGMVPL
# Chain of Ephrin type-A receptor 7 (Homo sapiens) (Q15375 28-998 limits assumed): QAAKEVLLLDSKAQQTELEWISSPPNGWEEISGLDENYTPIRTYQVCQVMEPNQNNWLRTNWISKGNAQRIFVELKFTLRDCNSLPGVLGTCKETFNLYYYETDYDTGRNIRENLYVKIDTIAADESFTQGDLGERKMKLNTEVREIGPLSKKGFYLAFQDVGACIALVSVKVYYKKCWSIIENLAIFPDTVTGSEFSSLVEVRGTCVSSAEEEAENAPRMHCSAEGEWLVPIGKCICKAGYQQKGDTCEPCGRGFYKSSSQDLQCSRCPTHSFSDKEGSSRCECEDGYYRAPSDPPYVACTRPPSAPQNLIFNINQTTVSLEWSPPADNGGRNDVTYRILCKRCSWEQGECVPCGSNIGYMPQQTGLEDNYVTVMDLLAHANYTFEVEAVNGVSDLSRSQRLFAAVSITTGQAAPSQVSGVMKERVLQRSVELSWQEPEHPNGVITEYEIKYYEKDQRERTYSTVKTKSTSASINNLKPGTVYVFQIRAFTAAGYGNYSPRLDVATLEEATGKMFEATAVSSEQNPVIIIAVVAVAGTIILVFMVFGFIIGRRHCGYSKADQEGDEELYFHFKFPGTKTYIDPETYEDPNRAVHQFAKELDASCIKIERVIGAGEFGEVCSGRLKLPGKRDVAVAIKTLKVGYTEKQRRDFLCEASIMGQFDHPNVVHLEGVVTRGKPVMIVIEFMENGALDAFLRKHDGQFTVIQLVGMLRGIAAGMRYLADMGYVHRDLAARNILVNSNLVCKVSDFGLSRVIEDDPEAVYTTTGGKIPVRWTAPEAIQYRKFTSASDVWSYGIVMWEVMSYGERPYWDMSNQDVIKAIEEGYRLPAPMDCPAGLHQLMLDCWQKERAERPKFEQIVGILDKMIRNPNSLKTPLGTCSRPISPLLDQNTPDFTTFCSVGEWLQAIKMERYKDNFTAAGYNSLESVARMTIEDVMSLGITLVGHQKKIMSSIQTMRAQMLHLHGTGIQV
structure (smiles),measurement,setting,value
O=C1Nc2ccc3ncsc3c2/C1=C/c1c[nH]cn1,residual activity,[1],28%
same,residual activity,[2],102%
same,residual activity,[3],68%
same,residual activity,[4],89%
same,residual activity,[5],42%
same,residual activity,[6],77%
same,residual activity,[7],17%
same,residual activity,[8],95%
same,residual activity,[9],72%
same,residual activity,[10],60%
